# Test results published in PubChem BioAssay.
# Calls of active or inactive are those of the source.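 The calls were made as follows: active = Her2 level under about 52% in both replicate screens, with viability over 70% of control (limit read from the data); inconclusive = Her2 under the limit in one screen only, or viability under 70%; inactive = Her2 level above the set limit.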
# Test system: not listed separately
# Assay: Her2 expression decrease, cell viability multiplex – SKBR3 breast tumor cells, AlphaScreen, ATP viability, primary screen (AID 461);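 as to Her2 level: lower value means less Her2 protein in the cells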;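 as to viability: percent of carrier control wells set as 100% viability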
# Settings: SKBR3 Her2 protein level, 18-24 h, measured here: SKBR3 viability, ATP luminescence, at 10 µM
row,Compound,viability
1,CCOC(=O)N1CCC(NC(=O)CCc2c(C)nc3c(c(C)nn3C(C)(C)C)c2C)CC1,91%
2,Cc1cc2nc(C3CCN(CC4COc5ccccc5O4)CC3)[nH]c2cc1C (stereo not given),98.5%
3,CNC(=O)Nc1cccc(C(F)(F)F)c1,105%
4,COc1ccccc1C1CC(c2ccc(C)cc2)Nc2ncnn21 (stereo not given),107%
5,CCCn1c2ccccc2c2nnc(SCC(=O)OCC)nc21,95%
6,Cc1nnc2ccc(N3CCN(c4cccc(C(F)(F)F)c4)CC3)nn12,97.5%
7,O=C(Cn1ccc2ccccc2c1=O)NCCC(=O)NC1CCN(Cc2ccccc2)CC1,58%
8,Cc1nc(SCC(=O)Nc2ccccc2C(F)(F)F)c2c(=O)n(C)c(=O)n(C)c2n1,87%
9,CCOC(=O)N1CCC(NC(=O)CSCc2nc(-c3cccc(OC)c3)oc2C)CC1,94.5%
10,COc1cc(C(=O)N2CCC(c3nc(-c4cccnc4)no3)CC2)cc(OC)c1OC,96%
11,O=C(Nc1ccc2c(c1)OCCO2)c1ccco1,83%
12,CCOC(=O)c1cnc(-n2nc(C)cc2C)nc1Nc1cccc(C(C)=O)c1,87.5%
13,O=c1[nH]cnc2c1nc(SCc1ccccc1)n2C1OC(CO)C(O)C1O (stereo not given),94.5%
14,COc1ccc(CCn2c(-c3ccco3)nc3nc4ccccc4nc32)cc1,108%
15,O=S(=O)(c1ccc(-c2csc(-c3cccnc3)n2)cc1)N1CCCCC1,106%
16,CCCOc1nc(N)c(C#N)c(-c2ccccc2F)c1C#N,98.5%
17,COc1cc(OC)c(OC)cc1CN(C)CCc1ccccn1,104%
18,CCOC(=O)c1c(-c2cccs2)csc1NC(=O)CCCC(=O)O,110%
19,Cc1cccc(-c2c3c(=O)n(C)c(=O)n(C)c3cn2-c2ccc(O)cc2)c1,102%
20,CCN(C(=O)CCc1nc(-c2ccccc2F)no1)c1cc(OC)ccc1OC,87.5%

row,Compound,viability
1,CCc1nc(SCC(=O)Nc2nccs2)c2oc3ccccc3c2n1,91%
2,Cc1c(C#N)sc2nc(-c3ccccc3)nc(N3CCCC3)c12,85.5%
3,Cc1cccc(N=C2NC(=O)CS2)c1C,108%
4,COCCNC(=O)c1ccc2c(c1)nc(C)n2-c1cccc(F)c1,129%
5,CCOC(=O)c1[nH]c2ccc(C)cc2c1N=C(C)N(C)C,100%
6,COc1ccc2nc(N3CCC(C)CC3)c(C#N)cc2c1,108%
7,Cc1ccccc1NS(=O)(=O)c1cc(S(C)(=O)=O)ccc1Cl,96%
8,Cc1cc(C)c2c(N)c(C(=O)N3CCN(c4ncccn4)CC3)sc2n1,104%
9,Cc1cc(C)n2nc3nc(N4CCCCC4)nc(-c4ccco4)c3c2n1,81.5%
10,O=C(O)c1cc(=O)cc(C(=O)O)[nH]1,80.5%
11,COc1ccc(NC(C)=O)cc1NC(=O)CN1CCN(c2ccccn2)CC1,96%
12,CCOC(=O)c1cccc(NC(=O)CS(=O)(=O)Cc2nc(-c3cccc(OC)c3)oc2C)c1,99.5%
13,O=C(CCc1nc2ccccc2s1)OCC(=O)N1CCN(C(=O)c2ccco2)CC1,117%
14,Cc1ccccc1CS(=O)(=O)Cc1ccc(C(=O)NCCCN2CCOCC2)o1,77%
15,CCOC(=O)c1cccc(NC(=O)Cn2cnc3c2c(=O)n(C)c(=O)n3C)c1,104%
16,O=C(Nc1ccon1)c1csc2c1CCCC2,92.5%
17,CC(C)(C)n1ncc2c(=O)n(CC(=O)NCCc3ccccc3)cnc21,88%
18,Cc1cccc2sc(NC(=O)CN(C)S(=O)(=O)c3cccs3)nc12,76.5%
19,CCOC(=O)c1cccc(NC(=O)CSc2nnc(C3CCCCC3)n2C)c1,91%
20,CCCc1nnc2n1N=C(c1ccc(OC)c(OC)c1)CS2,85%

# Biological target: Receptor tyrosine-protein kinase erbB-2 (Homo sapiens) (UniProt P04626)
# Sequence (P04626 whole entry, looked up): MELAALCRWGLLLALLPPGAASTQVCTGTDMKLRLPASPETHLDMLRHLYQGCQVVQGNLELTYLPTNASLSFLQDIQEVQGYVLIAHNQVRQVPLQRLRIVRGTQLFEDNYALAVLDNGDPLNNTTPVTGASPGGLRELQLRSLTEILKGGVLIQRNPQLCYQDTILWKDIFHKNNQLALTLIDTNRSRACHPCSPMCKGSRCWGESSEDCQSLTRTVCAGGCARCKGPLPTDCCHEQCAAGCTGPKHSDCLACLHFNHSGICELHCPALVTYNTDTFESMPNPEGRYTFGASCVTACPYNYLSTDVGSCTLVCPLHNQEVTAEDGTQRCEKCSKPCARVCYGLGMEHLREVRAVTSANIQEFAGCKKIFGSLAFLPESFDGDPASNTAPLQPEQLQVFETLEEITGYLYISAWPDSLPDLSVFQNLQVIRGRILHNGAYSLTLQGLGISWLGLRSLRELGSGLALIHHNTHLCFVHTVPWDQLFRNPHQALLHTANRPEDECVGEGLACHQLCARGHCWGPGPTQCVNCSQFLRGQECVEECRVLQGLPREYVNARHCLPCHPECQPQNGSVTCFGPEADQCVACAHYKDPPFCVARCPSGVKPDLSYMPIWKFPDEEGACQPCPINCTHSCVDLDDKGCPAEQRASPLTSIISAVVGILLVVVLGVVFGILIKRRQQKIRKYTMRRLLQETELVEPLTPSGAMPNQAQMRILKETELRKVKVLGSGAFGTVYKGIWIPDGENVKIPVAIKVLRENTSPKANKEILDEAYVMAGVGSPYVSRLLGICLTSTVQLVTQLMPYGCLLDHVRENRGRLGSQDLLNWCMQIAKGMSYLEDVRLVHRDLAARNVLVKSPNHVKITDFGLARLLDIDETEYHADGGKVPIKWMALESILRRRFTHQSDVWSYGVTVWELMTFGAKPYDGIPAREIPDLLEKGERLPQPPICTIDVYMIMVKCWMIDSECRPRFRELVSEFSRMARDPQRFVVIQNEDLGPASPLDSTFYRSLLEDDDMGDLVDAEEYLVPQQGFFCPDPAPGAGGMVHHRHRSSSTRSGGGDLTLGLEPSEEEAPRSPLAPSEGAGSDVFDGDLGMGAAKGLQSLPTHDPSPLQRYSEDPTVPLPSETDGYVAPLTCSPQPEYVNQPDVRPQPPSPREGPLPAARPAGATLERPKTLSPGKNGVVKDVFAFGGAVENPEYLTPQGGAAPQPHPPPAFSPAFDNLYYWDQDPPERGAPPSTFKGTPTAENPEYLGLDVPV
# Assay: as above
# Settings: 18-24 h, at 10 µM, stronger effect = lower value
row,Compound,Her2 level
1,CCOC(=O)N1CCC(NC(=O)CCc2c(C)nc3c(c(C)nn3C(C)(C)C)c2C)CC1,78.5% (inactive)
2,Cc1cc2nc(C3CCN(CC4COc5ccccc5O4)CC3)[nH]c2cc1C (stereo not given),87.5% (inactive)
3,CNC(=O)Nc1cccc(C(F)(F)F)c1,82.5% (inactive)
4,COc1ccccc1C1CC(c2ccc(C)cc2)Nc2ncnn21 (stereo not given),116% (inactive)
5,CCCn1c2ccccc2c2nnc(SCC(=O)OCC)nc21,78.5% (inactive)
6,Cc1nnc2ccc(N3CCN(c4cccc(C(F)(F)F)c4)CC3)nn12,77.5% (inactive)
7,O=C(Cn1ccc2ccccc2c1=O)NCCC(=O)NC1CCN(Cc2ccccc2)CC1,106% (inactive)
8,Cc1nc(SCC(=O)Nc2ccccc2C(F)(F)F)c2c(=O)n(C)c(=O)n(C)c2n1,85% (inactive)
9,CCOC(=O)N1CCC(NC(=O)CSCc2nc(-c3cccc(OC)c3)oc2C)CC1,91% (inactive)
10,COc1cc(C(=O)N2CCC(c3nc(-c4cccnc4)no3)CC2)cc(OC)c1OC,110% (inactive)
11,O=C(Nc1ccc2c(c1)OCCO2)c1ccco1,106% (inactive)
12,CCOC(=O)c1cnc(-n2nc(C)cc2C)nc1Nc1cccc(C(C)=O)c1,110% (inactive)
13,O=c1[nH]cnc2c1nc(SCc1ccccc1)n2C1OC(CO)C(O)C1O (stereo not given),88% (inactive)
14,COc1ccc(CCn2c(-c3ccco3)nc3nc4ccccc4nc32)cc1,110% (inactive)
15,O=S(=O)(c1ccc(-c2csc(-c3cccnc3)n2)cc1)N1CCCCC1,102% (inactive)
16,CCCOc1nc(N)c(C#N)c(-c2ccccc2F)c1C#N,114% (inactive)
17,COc1cc(OC)c(OC)cc1CN(C)CCc1ccccn1,107% (inactive)
18,CCOC(=O)c1c(-c2cccs2)csc1NC(=O)CCCC(=O)O,87% (inactive)
19,Cc1cccc(-c2c3c(=O)n(C)c(=O)n(C)c3cn2-c2ccc(O)cc2)c1,80% (inactive)
20,CCN(C(=O)CCc1nc(-c2ccccc2F)no1)c1cc(OC)ccc1OC,130% (inactive)

row,Compound,Her2 level
1,CCc1nc(SCC(=O)Nc2nccs2)c2oc3ccccc3c2n1,87.5% (inactive)
2,Cc1c(C#N)sc2nc(-c3ccccc3)nc(N3CCCC3)c12,83% (inactive)
3,Cc1cccc(N=C2NC(=O)CS2)c1C,80% (inactive)
4,COCCNC(=O)c1ccc2c(c1)nc(C)n2-c1cccc(F)c1,79.5% (inactive)
5,CCOC(=O)c1[nH]c2ccc(C)cc2c1N=C(C)N(C)C,89% (inactive)
6,COc1ccc2nc(N3CCC(C)CC3)c(C#N)cc2c1,101% (inactive)
7,Cc1ccccc1NS(=O)(=O)c1cc(S(C)(=O)=O)ccc1Cl,98.5% (inactive)
8,Cc1cc(C)c2c(N)c(C(=O)N3CCN(c4ncccn4)CC3)sc2n1,96.5% (inactive)
9,Cc1cc(C)n2nc3nc(N4CCCCC4)nc(-c4ccco4)c3c2n1,81% (inactive)
10,O=C(O)c1cc(=O)cc(C(=O)O)[nH]1,91.5% (inactive)
11,COc1ccc(NC(C)=O)cc1NC(=O)CN1CCN(c2ccccn2)CC1,116% (inactive)
12,CCOC(=O)c1cccc(NC(=O)CS(=O)(=O)Cc2nc(-c3cccc(OC)c3)oc2C)c1,79% (inactive)
13,O=C(CCc1nc2ccccc2s1)OCC(=O)N1CCN(C(=O)c2ccco2)CC1,93.5% (inactive)
14,Cc1ccccc1CS(=O)(=O)Cc1ccc(C(=O)NCCCN2CCOCC2)o1,97% (inactive)
15,CCOC(=O)c1cccc(NC(=O)Cn2cnc3c2c(=O)n(C)c(=O)n3C)c1,91.5% (inactive)
16,O=C(Nc1ccon1)c1csc2c1CCCC2,85% (inactive)
17,CC(C)(C)n1ncc2c(=O)n(CC(=O)NCCc3ccccc3)cnc21,108% (inactive)
18,Cc1cccc2sc(NC(=O)CN(C)S(=O)(=O)c3cccs3)nc12,125% (inactive)
19,CCOC(=O)c1cccc(NC(=O)CSc2nnc(C3CCCCC3)n2C)c1,89% (inactive)
20,CCCc1nnc2n1N=C(c1ccc(OC)c(OC)c1)CS2,80% (inactive)
